Assay outcomes deposited in PubChem by several laboratories.
Measles CPE: protection of cells from measles virus. protection (pct of control), % at 4 µM. 140,000 compounds, 1.5% hits. AID 841. Measles virus-infected cells, CPE protection, absorbance; in the data active = protection mostly above about 24%, no sharp cut-off; inactive = mostly below about 26%
sdo1 growth: restores growth of sdo1-depleted yeast | z-score at 10 µM | 140,000 compounds, 0.21% hits | S. cerevisiae sdo1-depleted JHY4D growth rescue, OD600 30 h; active compounds read high; pdr5 snq2 efflux-pump mutant strain;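 active = z-score above 3 at both the 24 hr and the 30 hr optical density reads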
Phagocyt inh: macrophage phagocytosis inhibition; J774A.1 macrophage IgG-bead phagocytosis, imaging; inhibition, % at 5 µM; 110,000 compounds, 0.07% hits; AID 1029;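 active = inhibition above the mean of the plate negative controls plus 5 SD, cut at about 13% in these data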;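 also: phagocytic index as fraction of beads internalized from green versus red external bead signal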
A number is an active result; n = inactive; x = no result given; [ ] = another dose, or the depositor's remark. Rows were chosen to be rich in hits. Some 1.8% of all compounds tested hit in one or more screens of this group.

SMILES	Measles CPE	sdo1 growth	Phagocyt inh
COc1cc(/C=C/C(=O)O)cc(S(=O)(=O)NC2CC2)c1OC	n	n	n
O=c1cc(-c2ccccc2)c2ccccc2[nH]1	76	n	n
Cc1cccc(NC(NC(=O)Cc2ccccc2)C(Cl)(Cl)Cl)c1 (configuration not stated)	58	n	n
CCC(=O)N1CCc2cc(S(=O)(=O)N3CCc4ccccc4C3)ccc21	27.9	n	n
COCCNC(=O)C1(C)C=CC2(CCCCC2)N1C(=O)c1ccccc1 (configuration not stated)	21.7	n	x
OCCOCCNc1ncnc2nc[nH]c12	n	n	n
COC(=O)c1ccc(N2C(=O)CC(N(C)Cc3ccccc3)C2=O)cc1 (configuration not stated)	n	n	n
CC(C)CCNC(=O)c1ccc(Cl)c(NC(=O)Cc2ccccc2)c1	n	n	n
O=C(O)Cc1ccc2c(c1)N(S(=O)(=O)c1cccc(C(F)(F)F)c1)CC(C(=O)O)O2 (configuration not stated)	42.9	n	n
O=C(O)/C=C/C(=O)Nc1ccc(SC(F)(F)F)cc1	n	n	n
C=CCN1C(=O)/C(=C2/Sc3ccccc3N2C)SC1=Nc1ccccc1C	51	n	n
N#C/C(=C1\CCCN1)c1ccc2ccccc2n1	18.3	n	n
Cc1cc(C)c(C)c(S(=O)(=O)NNC(=O)c2cccc(S(=O)(=O)N3CCOCC3)c2)c1C	n	n	n
CC(=O)c1cccc(N(C(=O)Cn2nnc3ccccc32)C(C(=O)NCc2ccccc2)c2ccccn2)c1 (configuration not stated)	n	n	n
CC(Sc1nnc(Cn2c(=O)sc3ccccc32)n1C)c1ccccc1 (configuration not stated)	51	n	x
CC(C)OCCCN1C(=O)c2ccccc2C1C(=O)NC1CCCCC1 (configuration not stated)	n	n	n
COc1ccc(-n2c(C)n[nH]c2=O)cc1OC	n	n	x
CCOC(=O)NC(NC(=S)Nc1ccc(OCC)cc1)C(Cl)(Cl)Cl (configuration not stated)	n	n	28.7[artifact]
Cc1csc(NC(=O)CN(C)S(=O)(=O)c2cccc3cccnc23)n1	n	n	n
CCN1CCN(S(=O)(=O)c2ccc3ccccc3c2)CC1	n	n	n
CN(Cc1ccccc1)c1nc2c(c(=O)[nH]c(=O)n2C)n1CCOc1ccccc1	n	n	n
Cc1cc(Cl)cc(Br)c1OCCNCC(C)O (configuration not stated)	n	n	174.1
C(=N\n1cnnc1)/c1ccccc1OCCOc1ccccc1	n	n	n
CCOc1ccccc1CNC(=O)c1cc2oc3ccccc3c2n1C	77	n	x
Cn1c(=O)c2c(nc(SCCN3CCOCC3)n2Cc2ccccc2Cl)n(C)c1=O	n	n	x
SMILES	Measles CPE	sdo1 growth	Phagocyt inh
O=C(NN=C1CCCCCCCCCCC1)c1ccccc1F	50	n	n
O=C(N/N=C\c1ccc(F)cc1)c1cc(OCC(F)(F)F)ccc1OCC(F)(F)F	37.0	n	n
CCCSc1nc2c(c(=O)n1CC)SC(C)C2 (configuration not stated)	93	n	n
O=C(CSc1ncnc2c1cnn2CCc1ccccc1)Nc1cccc(C(F)(F)F)c1	n	n	n
Cc1cccc(NC(NC(=O)c2ccccn2)C(Cl)(Cl)Cl)c1 (configuration not stated)	39	n	n
CCCCN1C(=O)NC2NC(=O)NC21 (configuration not stated)	n	n	x
COc1ccc(N2CCN(C(=O)Nc3ccc(S(=O)(=O)N(C)C)cc3)CC2)cc1	n	n	n
O=[N+]([O-])c1ccc(N2CCN(c3ccccc3O)CC2)c(Cl)c1	n	n	n
O=C(CN(CC1CCCO1)C(=O)CNS(=O)(=O)c1ccc(Cl)cc1)NCCc1ccccc1 (configuration not stated)	n	n	x
COC(=O)c1ccc(N2C(=O)CC(N(C)CCc3ccc(OC)c(OC)c3)C2=O)cc1 (configuration not stated)	138	n	n
C=CCN1C(c2ccccc2)=CS/C1=C(\C#N)c1nnc2n1CCCCC2	n	n	n
Cc1ccccc1OCC(=O)NC1=NCCS1	n	n	n
CSc1nc(NCC(C)C)nc(N2CCOCC2)n1	35.8	n	n
CCNCc1cc(Cl)cc(OC)c1OC(C)C	n	n	n
COc1ccc(C(=O)Nc2cc(C(F)(F)F)ccc2Cl)cc1OC	n	n	x
Cn1c(=O)c2c(-c3ccccc3)n(Cc3ccccn3)cc2n(C)c1=O	n	n	n
CC(C)OC(=O)CSc1ncnc2c1cnn2Cc1ccccc1	33	n	n
COC(=O)c1cn(NC(=O)c2ccncc2)c(=O)c2ccccc12	n	n	n
COc1ccccc1NC(=O)Nc1nnc(C(C)C)s1	55.1	n	n
COC(=O)CNC(=O)c1c(-c2c(Cl)cccc2Cl)noc1C	41.4	n	n
Cc1nc(CN2CCN(C(=O)c3ccc(C(C)(C)C)cc3)CC2)cs1	n	n	n
COCCNC(=O)Cn1c(=O)n(CCCCCC(=O)Nc2ccccc2)c(=O)c2sccc21	n	n	n
COc1cc2cc3c(N)c(C(=O)Nc4sc(C)c(C)c4C#N)sc3nc2cc1OC	n	n	x
CN(C)c1ccc(N/C(=N\S(=O)(=O)c2cccs2)c2ccccc2)cc1	n	n	n
N#Cc1ccccc1OCCOCCNC1CCCC1	n	n	n
SMILES	Measles CPE	sdo1 growth	Phagocyt inh
CCN(CC)CCCNc1oc(-c2ccc(OC)c(OC)c2)nc1C#N	45	n	n
CCn1c(CCNC(=O)c2cccs2)nnc1SCC(=O)Nc1nc(-c2ccccc2)cs1	34	n	x
O=C(c1n[nH]c(=O)c2ccccc12)N1CCN(C2c3ccccc3-c3ccccc32)CC1	n	n	x
Cn1nnnc1SCC(=O)N1c2ccccc2Sc2ccccc21	n	n	n
CCN1C=CC(=C2C(=O)c3ccccc3C2=O)C=C1	39.6	n	x
CCCOc1ccc(C(=O)N2CCN(c3ccc(N)cc3Cl)CC2)cc1	n	n	n
COCC(C)NC(=O)CSc1nc2ccccc2n1CCc1ccccc1 (configuration not stated)	n	n	n
COc1ccc(Cc2nc(C(=O)Nc3ccc(Cl)cc3)cs2)cc1	n	n	n
COc1ccc(C2N(Cc3ccccc3)CC(=O)N2/N=C(\C)c2ccccc2)cc1 (configuration not stated)	n	n	n
O=C(Cn1c(=O)c(=O)n(Cc2ccccc2)c2ccc(Cl)cc21)Nc1cccc(F)c1	n	n	n
Cc1ccc(NC(=O)c2ccc(CSc3ccccn3)cc2)cc1	n	n	x
Cn1c(=O)c2c(nc(SCCN3CCOCC3)n2Cc2cccc3ccccc23)n(C)c1=O	98	n	n
COc1ccc(NC(=O)COC(=O)CCCc2c[nH]c3ccccc23)cc1OC	n	n	n
COC(=O)C1=C(C)Nc2nc(-c3ccccc3)nn2C1c1ccc(C)o1 (configuration not stated)	n	n	n
O=C(CN(Cc1ccccc1F)C(=O)Cn1nnc(-c2cccs2)n1)NCC1CCCO1 (configuration not stated)	n	n	n
O=[N+]([O-])c1cc(/C=N/n2c(-c3cccnc3)n[nH]c2=S)ccc1Cl	29	n	n
O=S(Cc1ccccc1)CC(O)(c1ccccc1)c1ccccc1 (configuration not stated)	n	n	n
C/C(CC(=O)Nc1ccccn1)=N\NC(=O)c1ccccc1	n	n	n
CCSc1ncc(/C=N/Nc2ccc([N+](=O)[O-])cc2)n1C	n	n	n
CCCCCCCC(=O)OCC(O)CO (configuration not stated)	91	n	x
O=C(CCSc1nnc(-c2ccncc2)o1)Nc1ccc(Cl)cc1	n	n	n
CCCn1nnnc1NC(=O)CSc1ccc(Cl)cc1	n	n	n
